# Among all 360,000 compounds or so, about 3,800 (1.1%) were called active. The full list was thinned out, with actives kept by preference. Values without a mark were called inactive.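 The calls were made as follows: active = compounds causing at least 50% loss of cell viability in the single-dose screen, relative to plate controls; inactive = the rest.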
# Assay: TRAIL-exposed caspase-8 expressing cell killing – NB7+C8 cells, ATPlite luminescence, TRAIL sensitizer project, primary screen (AID 624354)
# Conditions: at 10 µM, stronger effect = higher value
row,SMILES,"inhibition (viability loss, TRAIL sensitization)"
1,CC1CN(C(=O)CCC(=O)NCCCN2CCC(Cc3ccccc3)CC2)c2cc(Cl)ccc2O1 (centres undefined),40.8%
2,CC1=NNC(=O)C1CCC(=O)N/N=C\c1cccc(Cl)c1 (centres undefined),-5.29%
3,O=C(c1cc2ccccc2o1)N1CCN(c2cccc(C(F)(F)F)c2)CC1,-2.4%
4,O=C(NC1CCCCC1)c1ccc(CNc2c(N3CCOCC3)c(=O)c2=O)cc1,-0.739%
5,O=C(O)c1ccc(N/N=C/c2cn(-c3ccccc3)nc2-c2cccs2)cc1,76.2% (active)
6,CN1CCN(CCCNC(=O)c2ccc(/C=C3\Oc4ccccc4N(Cc4ccc(Cl)cc4)C3=O)cc2)CC1,70.5% (active)
7,O=C(NCCCN1CCN(c2ccccc2F)CC1)C1CCC(=O)N1C1CCCCC1 (centres undefined),0.0726%
8,Cc1oc2c(c1C(=O)N1CCOCC1)C(=O)c1ccccc1C2=O,88.8% (active)
9,Cc1ccnc(N2C(=O)c3ccc([N+](=O)[O-])cc3C2=O)c1,-23.1%
10,CCOC(=O)c1c(C)[nH]c2c1-c1ccccc1C(=O)C2=O,94% (active)
11,Cc1[nH]n(-c2ccccc2)c(=O)c1/C=N/NC(=O)c1ccoc1C,53.8% (active)
12,CS(=O)(=O)c1ccc(C(=O)NNC(=O)c2cccs2)cc1,-3.16%
13,O=C(N/N=C/C=C/c1ccco1)c1cccs1,-0.972%
14,Cc1nn(-c2ccccc2)nc1C(=O)OCC(=O)N1CCCCC1C (centres undefined),10.3%
15,Fc1ccc(-c2ccc(CNCc3ccccn3)o2)cc1Cl,4.36%
16,O=C(NCCc1ccccn1)c1nc(Cn2cc([N+](=O)[O-])cn2)no1,2.01%
17,Cc1ccc(CS(=O)(=O)c2ncc(Cl)c(C(=O)Nc3nnc(C)s3)n2)cc1,96.7% (active)
18,Cc1occc1C(=O)N/N=C/c1ccc(-c2cccc([N+](=O)[O-])c2)o1,-8.06%
19,COc1ccc(COC[C@H](CC(C)C)N2CCN(C(=O)c3cccc(C(F)(F)F)c3)CCC2=O)cc1,-6.73%
20,CC(=O)[C@@]12O[C@@H]1C[C@H]1[C@@H]3CC[C@H]4C[C@@H](O)CC[C@]4(C)[C@H]3CC[C@@]12C,0.527%
21,CCOc1ccc(C(C)=O)cc1CSc1nnc(-c2ccncc2)n1CCOC,-21.1%
22,Clc1ccc(Nc2ccc3ccccc3n2)cc1,22.5%
23,COc1cccc(C(=O)NNC(=O)/C=C/c2ccccc2)c1,-32%
24,Cc1ccc(N(Cc2cc(=O)[nH]c3ccccc23)C(=O)CCl)cc1,92.9% (active)

row,SMILES,"inhibition (viability loss, TRAIL sensitization)"
1,CCN(CC)CCN(C)C(c1ccnc2ccccc12)c1nnnn1-c1ccc2c(c1)OCCO2 (centres undefined),-12.3%
2,COc1cccc(C(NC(C)=O)c2nc(-c3ccccc3OC)cs2)c1 (centres undefined),2.76%
3,O=C(N/N=C/c1cc([N+](=O)[O-])ccc1O)/C(=C\c1cccs1)NC(=O)c1ccccc1,41.5%
4,Cc1cn([C@H]2C[C@H](O)[C@@H](CNC(=O)[C@H](N)Cc3cccnc3)O2)c(=O)[nH]c1=O,-0.759%
5,O=C(c1cccs1)N1C[C@H](n2cc(C3CC3)nn2)[C@@H](O)C[C@@H]1c1ccccc1,-1.93%
6,COc1cccc(C(=O)N/N=C(\C)c2cccc(NC(=O)c3ccc(F)cc3)c2)c1OC,16.9%
7,COc1cccc(-c2sc3ccc(OC)cc3c2-c2ccc(OCCN3CCCCC3)cc2)c1,12.9%
8,CCOC(=O)CCc1c(C)c2ccc(OCc3nn[nH]n3)c(C)c2oc1=O,-5.29%
9,Cc1cc(C)cc(OCC(=O)Nc2ccc(N3CCOCC3)cc2N2CCOCC2)c1,6.27%
10,Cc1ccc(C(=O)NC(C)C(c2cccs2)N2CCOCC2)cc1C (centres undefined),-23.4%
11,CN(C)N=Nc1ccc2nc[nH]c2c1,-7.76%
12,CC(C)CNC(=O)COC(=O)c1ccccc1OCC(=O)Nc1ccc(Br)cc1,5.47%
13,COc1ccc(C=C(C#N)C#N)c(CSc2ccccn2)c1,1.8%
14,COc1ccc(NC(=O)c2ccc(C#CC(C)(C)O)cc2)cc1,0.194%
15,CCC1Oc2ccccc2N(CC(=O)NCCCN2CCN(CC)CC2)C1=O (centres undefined),-10.7%
16,COc1ccc(CN2C[C@H]3CON(C)[C@H]3C[C@H]2c2ccc(-c3cccc(F)c3)cc2)cc1,17%
17,CC1(C(=O)NCc2ccco2)Cc2c(-c3ccc4c(c3)OCO4)ccnc2O1 (centres undefined),14.9%
18,CCOc1ccc(NC(=O)N(CCC(C)C)C(C)c2ccco2)cc1 (centres undefined),-2%
19,CN(C)CCNC(=O)c1ccc(Cl)c2cc3ccccc3nc12,56% (active)
20,O=C(Nc1cccc(F)c1)N1C2CCC1CC(O)(c1cccnc1)C2 (centres undefined),-0.997%
21,O=C(NNc1c2ccccc2nc2ccccc12)c1cc2ccccc2cc1O,11.6%
22,CCCCc1cc(=O)oc2cc(C)cc(OCc3nn[nH]n3)c12,10.2%
23,CC(=O)c1ccc(S(=O)(=O)NC2CC(=O)N(c3ccc4c(c3)OCCO4)C2)cc1 (centres undefined),2.78%
24,CCOC(=O)C1=C(O)/C(=C/c2cc(C)n(-c3ccccc3)c2C)N=C1C,-20.2%

row,SMILES,"inhibition (viability loss, TRAIL sensitization)"
1,Cc1cc(C)nc(NC(=O)/C=C/c2ccc(Cl)cc2)n1,2.95%
2,N#Cc1ccc(OCc2nnc(-c3ccc([N+](=O)[O-])cc3)o2)cc1,-1.32%
3,CCC(C)c1ccc(O)c(/C=N/O)c1 (centres undefined),51% (active)
4,CCCCc1nc(NCc2ccccc2)c(C#N)c2c1CCCC2,4.11%
5,CC(C)COc1ccc(C(=O)OCC(=O)NCCC2=CCCCC2)cc1,-6.49%
6,Cn1c(-c2ccco2)nc2cc3ccccc3cc21,89.4% (active)
7,COc1cc(SC)ccc1C(=O)Nc1nc(C)cs1,92.9% (active)
8,CC(=O)Nc1ccc(S(=O)(=O)NC(C)C(=O)OCCOc2ccc(F)cc2)cc1 (centres undefined),-1.76%
9,Cc1cccc(CS(=O)(=O)c2ncc(Cl)c(C(=O)Nc3ccc(F)cc3)n2)c1,36%
10,O=C(c1cc2c(s1)CCC2)N1CCN(c2ccccc2)CC1,-1.76%
11,COc1ccc(-c2cn3ccsc3n2)cc1,54.1% (active)
12,CC(C)=CCC/C(C)=C/C(=O)O,-7.95%
13,COc1ccc(CN2C(=O)CN=C2Nc2ccc(C)cc2C)cc1,-15.6%
14,CC1CCN(C(=O)C2CCN(S(=O)(=O)N3CCC4(CC3)OCCO4)CC2)CC1,-3.06%
15,COc1ccccc1NS(=O)(=O)N(C)C,-12.4%
16,COc1ccc(C2CC(c3ccccc3)=NN2C(=O)CSc2nccc(=O)[nH]2)cc1 (centres undefined),25.2%
17,O=C(CC1SC(N2CCOCC2)=NC1=O)Nc1ccccc1F (centres undefined),7.68%
18,CC(=O)C[C@H](O)CC(=O)[C@@H]1OC(=O)[C@@H](C)C/C=C\Cc2ccccc21,-3.79%
19,Cn1nc(-c2ccccc2)c(CSc2cccc(Cl)c2)c1Cl,6.33%
20,N#CCCN(C(=O)Nc1ccc(Cl)c(Cl)c1)C1CCCCC1,7.87%
21,CCc1ccc(-n2c(=S)sc3c(=O)n(-c4ccccc4OC)c(=S)[nH]c32)cc1,-3.67%
22,Cc1ccnc(NC(=O)CNC(=O)c2ccccc2)c1,-13.7%
23,O=C(O)c1ccc(N/N=C/c2ccc3ncccc3c2)cc1,18.4%
24,CCc1ccc(CNC(=O)C2CCN(c3nnc(C)c4c(C)n(-c5ccc(C)cc5)nc34)CC2)cc1,84.7% (active)

row,SMILES,"inhibition (viability loss, TRAIL sensitization)"
1,O=c1oc(-c2ccccc2NS(=O)(=O)c2ccc(Cl)cc2)nc2ccccc12,6.47%
2,COc1ccc(OC)c(Cc2cnc3nc(N)nc(N)c3c2C)c1,84% (active)
3,CCN(Cc1ccncc1)C(=S)Nc1ccccc1C,-14.3%
4,C[C@H]1[C@H]2c3nc4ccccc4n3C[C@H]1ON2C1CCCCC1,-6.24%
5,COc1cc(Nc2nc3ccc(Cl)cc3n3cnnc23)cc(OC)c1OC,6.53%
6,CSc1nnc(NC(=O)c2nc(S(=O)(=O)Cc3ccc(C)cc3)ncc2Cl)s1,66.5% (active)
7,CCc1ccc(S(=O)(=O)Nc2ccc(C)c(NS(C)(=O)=O)c2)cc1,-5.21%
8,Cc1nnc(SC(C(=O)Nc2cc(Cl)cc(Cl)c2)c2ccccc2)[nH]c1=O (centres undefined),-3.74%
9,COc1ccc(OC)c(-n2nnnc2SCC(=O)Nc2cc(C)ccc2OC)c1,-4.79%
10,CNC(=S)N1N=C(c2ccccc2)CC1c1ccc(Br)cc1 (centres undefined),79.2% (active)
11,COc1ccc(C(=O)OCC(=O)c2ccc(C)c(S(=O)(=O)N3CCOCC3)c2)cc1OC,18.4%
12,O=C(NCCc1ccccn1)c1cc(-c2ccc(Cl)cc2)nc2ccccc12,7.97%
13,Cc1ccc(C(=O)COC(=O)c2cccc(N3C(=O)c4c(C)nc5ccccc5c4C3=O)c2)cc1C,60.1% (active)
14,Cc1ccccc1CS(=O)(=O)CC1(O)CCN(C(=O)c2cccc(C(F)(F)F)c2)CC1,8.2%
15,COc1cc(NC(=O)c2ccccc2)c(OC)cc1NC(=O)Cc1ccccc1,-3.72%
16,COc1ccc2nc(-c3ccccn3)ccc2c1,80.3% (active)
17,Cc1ccc(-c2c3c(=O)n(C)c(=O)n(C)c3cn2-n2cnnc2)cc1,-15.5%
18,COc1ccc2nc(Nc3nc(-c4cc5ccccc5oc4=O)cs3)sc2c1,69.2% (active)
19,CCOc1ccc(/C=C(/NC(=O)c2ccccc2)C(=O)NCCC(=O)O)cc1,-4.31%
20,COCCCNC(=O)c1cccc2c(-c3ccc(O)c(OC)c3)coc12,14.2%
21,O=C(COc1cccc(F)c1)Oc1ccc(C(=O)c2ccccc2)cc1,7.92%
22,CS(=O)(=O)c1cccc(-c2ccc3nncn3c2)c1,1.26%

# From PubChem BioAssay AID624354 (Sanford-Burnham Center for Chemical Genomics, 2012)
